Experimental data: PubChem BioAssay AID1875 (Broad Institute, 2009)
The whole screen tested about 300,000 compounds, of which about 65 (0.02%) were called active. The full list was thinned out, with actives kept by preference. Values without a mark were called inactive.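 How the source made its calls: active means lowest replicate activity score at least 50, where 100 means six control SD above control mean; inconclusive means lowest score under 50 but half or more replicates reach 50; inactive means the rest.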

experiment: perturbers of mRNA poly(A) processing – luminescence, S. cerevisiae, primary screen (AID 1875);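 further: yeast exposed to compound for 9 h at 30 °C; higher score means more reporter readthrough which indicates perturbed polyadenylation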; conditions: S. cerevisiae SKY197-pL101 polyadenylation reporter, beta-gal luminescence; at 12 µM; active compounds read high; efflux-impaired pdr1/pdr3 knockout yeast; score 100 = 6 SD above DMSO

| Compound | activity score |
| --- | --- |
| COc1cc(/C=C/C(=O)OCC(=O)NC(=O)NCc2ccccc2)ccc1OCC#N | -0.558% |
| COc1ccc(C2/C=C\CN(S(=O)(=O)c3cccs3)CC(=O)N2Cc2ccc(F)cc2)cc1 (stereo not given) | 1.94% |
| O=C(NCc1ccccc1)C(c1cccnc1)N(C(=O)c1csnn1)c1ccc(F)cc1 (stereo not given) | 5.05% |
| O=C(O)CCCn1cc(NC(=O)COc2cccc(Cl)c2)cn1 | -6.55% |
| COc1cc(NS(=O)(=O)c2ccc(NC(=O)c3ccc([N+](=O)[O-])cc3)cc2)ncn1 | -0.0482% |
| O=C(CCCCCn1c(=S)[nH]c2ccsc2c1=O)NC1CCCCC1 | -14.5% |
| CC(=O)N1CCN(c2ccc(NCc3ccc(C(C)C)cc3)cc2)CC1 | 11.3% |
| C=CCN1C(=O)C2(OCCCO2)c2cccc(Cl)c21 | -10.9% |
| Cc1ccc(-n2nc(N)c3c(=O)oc(N(C)C)nc32)cc1 | -13.9% |
| Cc1c(Nc2nc3ccccc3nc2NS(=O)(=O)c2cccs2)c(=O)n(-c2ccccc2)n1C | -9.51% |
| CC(/C=C/C1(O)C(C)CC(=O)CC1(C)C)OC1OC(CO)C(O)C(O)C1O (stereo not given) | 14.6% |
| CN1CCN(C(=O)C(=O)c2cn(CC(=O)N3CCCC3)c3ccccc23)CC1 | 17% |
| Cc1ccc(CS(=O)(=O)CCC(=O)NCc2ccc(F)cc2)cc1 | -0.106% |
| CN(C)C(=O)c1ccc(NC(=O)c2ccccc2-c2ccccc2)cc1 | -1.15% |
| COc1ccc(Cl)cc1NC(=O)Cn1nc(-c2ccc(C)cc2)n(C)c1=S | -3.37% |
| Cc1ccc2nsnc2c1S(=O)(=O)N1CCCC1C(=O)O (stereo not given) | 12.1% |
| Clc1ccc(-c2nnc(-c3ccccc3)nc2N2CCSCC2)cc1 | -11% |
| COc1cc(C(=O)NCCOC(=O)c2cccc(N(C)C)c2)cc(OC)c1OC | 1.84% |
| O=C1N(Cc2ccc3c(c2)OCO3)c2ccccc2C1(O)c1c[nH]c2ccccc12 (stereo not given) | -1.62% |
| CC1CC(NC(=O)/C(C#N)=C/c2ccc[nH]2)CC(C)(C)C1 (stereo not given) | -5.8% |
| N/C(=N\S(=O)(=O)c1cc(C(F)(F)F)cc(C(F)(F)F)c1)c1cccs1 | 23.1% |
| Cc1cccn2c(CN(C)C3CCCc4ccccc43)c(C(=O)N3CCOCC3)nc12 (stereo not given) | 10.7% |
| CCOc1ccc(S(=O)(=O)NCc2ccc3c(c2)OCO3)cc1C | 12.5% |
| COc1ccc2c(c1)N(C)/C(=C1/SC(=S)N(NC(C)=O)C1=O)S2 | -0.22% |
| COc1ccccc1N1CCN(S(=O)(=O)c2ccc3c(c2)NC(=O)CS3)CC1 | 9.75% |
| CCOC(=O)CNC(=O)CSc1ccc2nnc(-c3cccnc3)n2n1 | 7.59% |
| O=C(NN1C(=O)C2C3C=CC(O3)C2C1=O)c1ccncc1 (stereo not given) | 2.42% |
| COc1cc(/C=C2/SC(=S)N(Cc3ccccc3)C2=O)cc(OC)c1O | 425% (active) |

| Compound | activity score |
| --- | --- |
| COc1ccc(C2Nc3ccccc3C(=O)N2c2ccc(Cl)cc2)cc1Cn1cc([N+](=O)[O-])cn1 (stereo not given) | -9.63% |
| N#C/C=C\Oc1ccc(Cl)cc1N | -86.8% |
| O=C(NCCS(=O)(=O)N1CCN(c2ccccc2F)CC1)c1ccc(Br)o1 | 1.43% |
| COC(=O)c1c(C)[nH]c(C(=O)/C=C/c2ccc(Cl)cc2)c1C | -2.04% |
| Cc1ccc(NS(=O)(=O)c2ccc(C(C)(C)C)cc2)cn1 | -9.91% |
| Cn1nccc1/C=N\NC(=O)c1ccc(Cl)cc1 | 7.4% |
| CC(=O)Nc1ccc(NC(=O)[C@@H](NC(=O)c2cccc(C)c2)C(C)C)cc1 | -9.42% |
| O=C(Cc1ccccc1)Nc1c(Cl)ccc2nsnc12 | 16.1% |
| CC(=O)NC(Cc1ccc(F)c(F)c1)C(=O)NC1CCN(c2nnnn2-c2ccccc2)CC1 (stereo not given) | -5.96% |
| Cc1ccc(S(=O)(=O)C2C(=O)NC3(C)CC2c2ccccc2O3)cc1 (stereo not given) | 1.24% |
| CCn1c(CC(=O)Nc2ccccc2C)nnc1SCC(=O)NC1=NCCS1 | -11.9% |
| CC(=O)Nc1ccc(NC(=O)CS(=O)(=O)c2cn(CC(=O)N3CCCCC3)c3ccccc23)cc1 | 4.41% |
| CCCCn1c(N)c(N(CCOC)C(=O)c2cccc(OCc3ccccc3)c2)c(=O)[nH]c1=O | -6.78% |
| CCc1noc(C)c1C(=O)Oc1ccc(N(C)S(=O)(=O)c2ccc(C)c(C)c2)cc1 | 0.103% |
| COc1ccc(C(CNC(=O)c2ccc(S(=O)(=O)Nc3ccccc3F)cc2)N(C)C)cc1 (stereo not given) | 4.77% |
| CC(C)COP(=O)(c1ccc(N(C)C)cc1)C(Nc1ccccc1)c1cccnc1 (stereo not given) | 9.1% |
| Cc1ccc(NC(=O)C(=O)NCC2CCN(C(=O)c3cccc([N+](=O)[O-])c3)CC2)cc1 | 15.6% |
| Cc1ccc(N(Cc2cc(=O)[nH]c3ccccc23)C(=O)CCl)cc1 | 29.9% |
| NC(N)=Nc1nc2ccc(Br)cc2c(=O)[nH]1 | 11.2% |
| Cc1ccc(NC(=O)c2sc3nc(N)c(C#N)cc3c2N)cc1 | 55.3% (active) |
| COC(=O)Nc1ccc(S(=O)(=O)N(C)CC(F)(F)C(F)F)cc1 | 3.96% |
| O=C(NC(=S)Nc1cccc2c(O)cccc12)c1cccc(Br)c1 | -27% |
| CC(=O)N1C(=O)/C(=C2\SC(=S)N(NC(=O)c3ccc(O)cc3)C2=O)c2ccccc21 | -6.71% |
| Cc1ccc(OCC(=O)NCCCNC(=O)c2cccnc2)cc1C | 0.135% |
| Cc1cc(C)nc(NS(=O)(=O)c2ccc(N/C=C\C(=O)c3cccs3)cc2)n1 | -11% |
| Cn1ncc(N2CCN(S(=O)(=O)c3ccc(Br)cc3)CC2)c(Cl)c1=O | 13.7% |
| N#CCSc1nc2ccc(N3CCOCC3)cc2c(=O)n1CCc1ccccc1 | -15.9% |
